Experiments:
Test in all cases: log2 ratio of Biotin-Ahx-Ub-VS probe labelling (fragment/DMSO); higher = less target engagement (more negative = stronger competition), active = hit call of the paper (q ≤ 0.05, log2 ratio ≤ -1)
Conditions in all cases: compound concentration: 200 uM; treatment time: 3 h
USP9X = USP9X (UniProt Q93008)
Outline: (§1)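 In triplicate, 495 µg of HEK293T lysate per sample was incubated with fragment at 200 µM or vehicle for 3 h. Biotin-Ahx-Ub-VS was then added to 0.5 µM final for 1 h, and labelled DUBs were captured with NeutrAvidin, digested with LysC and trypsin, and measured by diaPASEF LC-MS/MS. Data are average log2 fragment/vehicle ratios by unpaired t-test from global-median-normalised Spectronaut label-free quantities, restricted to proteins with ≥2 unique peptides.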

UniProt O00487 = biological target: UniProt O00487
Chain of UniProt O00487 (O00487 whole entry): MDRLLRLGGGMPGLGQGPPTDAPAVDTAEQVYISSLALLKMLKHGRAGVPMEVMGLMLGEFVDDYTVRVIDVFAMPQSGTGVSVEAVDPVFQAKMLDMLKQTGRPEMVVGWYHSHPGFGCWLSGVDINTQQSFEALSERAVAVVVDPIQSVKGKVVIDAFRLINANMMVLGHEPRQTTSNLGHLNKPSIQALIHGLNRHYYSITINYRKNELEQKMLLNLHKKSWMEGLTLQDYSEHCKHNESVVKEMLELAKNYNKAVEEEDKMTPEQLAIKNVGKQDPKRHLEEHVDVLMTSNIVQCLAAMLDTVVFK
Outline: as §1

UniProt O00507 = biological target: UniProt O00507
Outline: as §1

UniProt P51784 = biological target: UniProt P51784
Chain of UniProt P51784 (P51784 whole entry): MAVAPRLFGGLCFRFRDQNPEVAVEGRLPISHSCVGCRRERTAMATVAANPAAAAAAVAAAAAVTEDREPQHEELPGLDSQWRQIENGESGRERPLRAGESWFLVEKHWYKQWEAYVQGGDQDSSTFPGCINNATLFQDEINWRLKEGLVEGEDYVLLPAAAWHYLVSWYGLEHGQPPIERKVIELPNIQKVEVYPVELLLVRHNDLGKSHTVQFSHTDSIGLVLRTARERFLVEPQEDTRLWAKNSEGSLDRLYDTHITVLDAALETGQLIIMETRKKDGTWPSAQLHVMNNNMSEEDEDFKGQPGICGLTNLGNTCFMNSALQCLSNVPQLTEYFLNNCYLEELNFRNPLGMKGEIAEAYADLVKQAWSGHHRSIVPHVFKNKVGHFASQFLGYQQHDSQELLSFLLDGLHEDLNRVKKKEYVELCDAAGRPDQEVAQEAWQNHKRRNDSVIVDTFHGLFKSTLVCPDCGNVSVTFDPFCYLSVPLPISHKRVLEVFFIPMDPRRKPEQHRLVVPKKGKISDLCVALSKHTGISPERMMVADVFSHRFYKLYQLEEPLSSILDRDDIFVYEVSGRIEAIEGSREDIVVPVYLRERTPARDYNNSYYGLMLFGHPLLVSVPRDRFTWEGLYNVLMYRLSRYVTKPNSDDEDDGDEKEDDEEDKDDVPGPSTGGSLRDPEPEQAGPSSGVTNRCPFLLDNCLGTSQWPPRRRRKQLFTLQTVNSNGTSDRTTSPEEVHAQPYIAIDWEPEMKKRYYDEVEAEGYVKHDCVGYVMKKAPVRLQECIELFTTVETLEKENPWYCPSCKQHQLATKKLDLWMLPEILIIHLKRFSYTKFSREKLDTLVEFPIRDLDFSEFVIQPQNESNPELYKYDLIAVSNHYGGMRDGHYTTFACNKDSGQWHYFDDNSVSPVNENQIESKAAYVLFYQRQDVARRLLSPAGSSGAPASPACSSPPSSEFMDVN
Outline: as §1

UniProt Q5T2D3 = biological target: T1, UniProt Q5T2D3
T1 sequence (whole entry): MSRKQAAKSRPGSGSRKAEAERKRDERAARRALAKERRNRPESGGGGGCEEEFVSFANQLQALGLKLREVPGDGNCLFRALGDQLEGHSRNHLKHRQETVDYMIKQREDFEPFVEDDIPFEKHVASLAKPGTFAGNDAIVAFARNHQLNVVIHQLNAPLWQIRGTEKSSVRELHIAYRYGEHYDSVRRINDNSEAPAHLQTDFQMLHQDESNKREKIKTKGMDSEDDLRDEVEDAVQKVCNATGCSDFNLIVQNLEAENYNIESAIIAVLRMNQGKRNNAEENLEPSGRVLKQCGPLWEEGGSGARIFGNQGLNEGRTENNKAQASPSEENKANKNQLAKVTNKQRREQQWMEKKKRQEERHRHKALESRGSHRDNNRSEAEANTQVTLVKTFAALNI
Outline: as §1

UniProt Q8TE49 = biological target: T2, UniProt Q8TE49
T2 sequence (whole entry): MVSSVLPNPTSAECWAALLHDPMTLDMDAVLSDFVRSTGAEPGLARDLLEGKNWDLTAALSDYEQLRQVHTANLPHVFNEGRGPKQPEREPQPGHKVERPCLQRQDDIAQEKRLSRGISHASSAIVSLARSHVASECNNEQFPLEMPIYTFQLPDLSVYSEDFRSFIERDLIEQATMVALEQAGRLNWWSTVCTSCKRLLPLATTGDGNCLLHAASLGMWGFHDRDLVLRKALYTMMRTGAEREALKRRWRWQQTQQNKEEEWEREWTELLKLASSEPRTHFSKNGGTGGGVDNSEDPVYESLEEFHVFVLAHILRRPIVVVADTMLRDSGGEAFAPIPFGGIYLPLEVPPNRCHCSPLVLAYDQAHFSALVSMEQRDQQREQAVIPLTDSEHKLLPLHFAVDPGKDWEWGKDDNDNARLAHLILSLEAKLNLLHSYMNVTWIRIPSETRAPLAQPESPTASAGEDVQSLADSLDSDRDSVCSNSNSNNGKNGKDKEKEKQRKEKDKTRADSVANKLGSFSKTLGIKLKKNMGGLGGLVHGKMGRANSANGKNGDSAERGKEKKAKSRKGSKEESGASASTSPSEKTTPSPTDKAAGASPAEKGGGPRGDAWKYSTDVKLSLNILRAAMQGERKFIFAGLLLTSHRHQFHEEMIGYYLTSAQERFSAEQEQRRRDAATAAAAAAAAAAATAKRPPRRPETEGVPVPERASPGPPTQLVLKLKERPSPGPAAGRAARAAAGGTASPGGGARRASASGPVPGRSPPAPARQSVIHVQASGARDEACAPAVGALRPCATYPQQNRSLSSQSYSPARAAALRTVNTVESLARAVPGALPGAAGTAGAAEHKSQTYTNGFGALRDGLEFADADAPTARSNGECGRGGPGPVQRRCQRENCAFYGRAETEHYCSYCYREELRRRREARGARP
Outline: as §1

UniProt Q9P2H5 = biological target: T3, UniProt Q9P2H5
T3 sequence (whole entry): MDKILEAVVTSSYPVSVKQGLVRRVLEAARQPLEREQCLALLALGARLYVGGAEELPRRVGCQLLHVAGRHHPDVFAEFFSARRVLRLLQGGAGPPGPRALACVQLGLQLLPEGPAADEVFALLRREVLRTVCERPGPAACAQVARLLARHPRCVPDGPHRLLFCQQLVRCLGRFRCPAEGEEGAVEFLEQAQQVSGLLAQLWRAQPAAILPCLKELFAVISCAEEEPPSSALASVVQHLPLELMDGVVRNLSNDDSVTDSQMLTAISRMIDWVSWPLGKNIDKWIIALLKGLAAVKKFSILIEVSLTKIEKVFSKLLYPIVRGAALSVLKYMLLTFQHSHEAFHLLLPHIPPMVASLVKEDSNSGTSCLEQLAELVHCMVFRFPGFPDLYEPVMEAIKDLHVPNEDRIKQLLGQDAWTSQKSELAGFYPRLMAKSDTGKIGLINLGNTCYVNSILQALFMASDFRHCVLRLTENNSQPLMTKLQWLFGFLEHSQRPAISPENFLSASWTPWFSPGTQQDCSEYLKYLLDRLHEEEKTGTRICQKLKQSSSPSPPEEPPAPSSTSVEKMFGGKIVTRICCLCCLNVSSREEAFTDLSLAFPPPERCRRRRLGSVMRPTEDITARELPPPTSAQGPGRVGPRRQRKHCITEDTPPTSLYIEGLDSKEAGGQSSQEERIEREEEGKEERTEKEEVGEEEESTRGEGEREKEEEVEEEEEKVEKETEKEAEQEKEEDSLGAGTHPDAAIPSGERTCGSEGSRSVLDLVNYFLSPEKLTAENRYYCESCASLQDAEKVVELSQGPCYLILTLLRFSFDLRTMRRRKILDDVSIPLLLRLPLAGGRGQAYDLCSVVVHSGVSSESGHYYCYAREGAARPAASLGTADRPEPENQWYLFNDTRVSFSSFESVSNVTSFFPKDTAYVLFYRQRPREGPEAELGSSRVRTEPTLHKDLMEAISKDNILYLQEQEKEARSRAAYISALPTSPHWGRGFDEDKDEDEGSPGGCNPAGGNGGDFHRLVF
Outline: as §1

UniProt Q9UGI0 = biological target: T4, UniProt Q9UGI0
T4 sequence (whole entry): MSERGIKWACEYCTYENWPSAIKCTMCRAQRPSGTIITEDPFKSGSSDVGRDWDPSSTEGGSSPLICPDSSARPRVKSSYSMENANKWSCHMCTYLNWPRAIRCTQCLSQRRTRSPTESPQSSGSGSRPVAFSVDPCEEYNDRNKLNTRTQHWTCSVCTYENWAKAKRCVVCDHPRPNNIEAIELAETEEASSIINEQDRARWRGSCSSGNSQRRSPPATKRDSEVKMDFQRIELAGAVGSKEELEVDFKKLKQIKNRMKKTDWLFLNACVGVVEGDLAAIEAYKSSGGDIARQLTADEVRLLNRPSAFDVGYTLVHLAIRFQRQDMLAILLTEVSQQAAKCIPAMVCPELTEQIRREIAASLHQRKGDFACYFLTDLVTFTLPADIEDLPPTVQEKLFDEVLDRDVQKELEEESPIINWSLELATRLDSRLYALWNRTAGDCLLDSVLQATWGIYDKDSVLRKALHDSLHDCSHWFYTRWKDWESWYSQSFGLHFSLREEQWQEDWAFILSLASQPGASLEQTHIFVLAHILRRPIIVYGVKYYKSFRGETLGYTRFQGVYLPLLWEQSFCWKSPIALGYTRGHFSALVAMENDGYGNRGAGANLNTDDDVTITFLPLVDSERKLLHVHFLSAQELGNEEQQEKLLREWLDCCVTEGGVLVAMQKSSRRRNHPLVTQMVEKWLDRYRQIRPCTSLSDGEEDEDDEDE
Outline: as §1

YOD1 = biological target: T5, YOD1 (UniProt Q5VVQ6)
T5 sequence (whole entry): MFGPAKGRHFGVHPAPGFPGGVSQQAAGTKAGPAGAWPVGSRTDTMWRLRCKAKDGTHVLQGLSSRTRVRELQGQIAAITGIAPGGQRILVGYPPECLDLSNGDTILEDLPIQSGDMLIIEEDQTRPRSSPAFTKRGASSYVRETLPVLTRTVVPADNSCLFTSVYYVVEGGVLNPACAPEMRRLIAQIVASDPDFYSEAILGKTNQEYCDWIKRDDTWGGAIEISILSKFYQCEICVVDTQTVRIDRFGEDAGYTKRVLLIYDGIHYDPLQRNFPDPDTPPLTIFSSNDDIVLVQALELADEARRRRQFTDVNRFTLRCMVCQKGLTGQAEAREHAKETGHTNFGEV
Outline: as §1

Measured: log2 ratio of Biotin-Ahx-Ub-VS probe labelling

Chain of USP9X (Q93008 whole entry, the tested form may be a part): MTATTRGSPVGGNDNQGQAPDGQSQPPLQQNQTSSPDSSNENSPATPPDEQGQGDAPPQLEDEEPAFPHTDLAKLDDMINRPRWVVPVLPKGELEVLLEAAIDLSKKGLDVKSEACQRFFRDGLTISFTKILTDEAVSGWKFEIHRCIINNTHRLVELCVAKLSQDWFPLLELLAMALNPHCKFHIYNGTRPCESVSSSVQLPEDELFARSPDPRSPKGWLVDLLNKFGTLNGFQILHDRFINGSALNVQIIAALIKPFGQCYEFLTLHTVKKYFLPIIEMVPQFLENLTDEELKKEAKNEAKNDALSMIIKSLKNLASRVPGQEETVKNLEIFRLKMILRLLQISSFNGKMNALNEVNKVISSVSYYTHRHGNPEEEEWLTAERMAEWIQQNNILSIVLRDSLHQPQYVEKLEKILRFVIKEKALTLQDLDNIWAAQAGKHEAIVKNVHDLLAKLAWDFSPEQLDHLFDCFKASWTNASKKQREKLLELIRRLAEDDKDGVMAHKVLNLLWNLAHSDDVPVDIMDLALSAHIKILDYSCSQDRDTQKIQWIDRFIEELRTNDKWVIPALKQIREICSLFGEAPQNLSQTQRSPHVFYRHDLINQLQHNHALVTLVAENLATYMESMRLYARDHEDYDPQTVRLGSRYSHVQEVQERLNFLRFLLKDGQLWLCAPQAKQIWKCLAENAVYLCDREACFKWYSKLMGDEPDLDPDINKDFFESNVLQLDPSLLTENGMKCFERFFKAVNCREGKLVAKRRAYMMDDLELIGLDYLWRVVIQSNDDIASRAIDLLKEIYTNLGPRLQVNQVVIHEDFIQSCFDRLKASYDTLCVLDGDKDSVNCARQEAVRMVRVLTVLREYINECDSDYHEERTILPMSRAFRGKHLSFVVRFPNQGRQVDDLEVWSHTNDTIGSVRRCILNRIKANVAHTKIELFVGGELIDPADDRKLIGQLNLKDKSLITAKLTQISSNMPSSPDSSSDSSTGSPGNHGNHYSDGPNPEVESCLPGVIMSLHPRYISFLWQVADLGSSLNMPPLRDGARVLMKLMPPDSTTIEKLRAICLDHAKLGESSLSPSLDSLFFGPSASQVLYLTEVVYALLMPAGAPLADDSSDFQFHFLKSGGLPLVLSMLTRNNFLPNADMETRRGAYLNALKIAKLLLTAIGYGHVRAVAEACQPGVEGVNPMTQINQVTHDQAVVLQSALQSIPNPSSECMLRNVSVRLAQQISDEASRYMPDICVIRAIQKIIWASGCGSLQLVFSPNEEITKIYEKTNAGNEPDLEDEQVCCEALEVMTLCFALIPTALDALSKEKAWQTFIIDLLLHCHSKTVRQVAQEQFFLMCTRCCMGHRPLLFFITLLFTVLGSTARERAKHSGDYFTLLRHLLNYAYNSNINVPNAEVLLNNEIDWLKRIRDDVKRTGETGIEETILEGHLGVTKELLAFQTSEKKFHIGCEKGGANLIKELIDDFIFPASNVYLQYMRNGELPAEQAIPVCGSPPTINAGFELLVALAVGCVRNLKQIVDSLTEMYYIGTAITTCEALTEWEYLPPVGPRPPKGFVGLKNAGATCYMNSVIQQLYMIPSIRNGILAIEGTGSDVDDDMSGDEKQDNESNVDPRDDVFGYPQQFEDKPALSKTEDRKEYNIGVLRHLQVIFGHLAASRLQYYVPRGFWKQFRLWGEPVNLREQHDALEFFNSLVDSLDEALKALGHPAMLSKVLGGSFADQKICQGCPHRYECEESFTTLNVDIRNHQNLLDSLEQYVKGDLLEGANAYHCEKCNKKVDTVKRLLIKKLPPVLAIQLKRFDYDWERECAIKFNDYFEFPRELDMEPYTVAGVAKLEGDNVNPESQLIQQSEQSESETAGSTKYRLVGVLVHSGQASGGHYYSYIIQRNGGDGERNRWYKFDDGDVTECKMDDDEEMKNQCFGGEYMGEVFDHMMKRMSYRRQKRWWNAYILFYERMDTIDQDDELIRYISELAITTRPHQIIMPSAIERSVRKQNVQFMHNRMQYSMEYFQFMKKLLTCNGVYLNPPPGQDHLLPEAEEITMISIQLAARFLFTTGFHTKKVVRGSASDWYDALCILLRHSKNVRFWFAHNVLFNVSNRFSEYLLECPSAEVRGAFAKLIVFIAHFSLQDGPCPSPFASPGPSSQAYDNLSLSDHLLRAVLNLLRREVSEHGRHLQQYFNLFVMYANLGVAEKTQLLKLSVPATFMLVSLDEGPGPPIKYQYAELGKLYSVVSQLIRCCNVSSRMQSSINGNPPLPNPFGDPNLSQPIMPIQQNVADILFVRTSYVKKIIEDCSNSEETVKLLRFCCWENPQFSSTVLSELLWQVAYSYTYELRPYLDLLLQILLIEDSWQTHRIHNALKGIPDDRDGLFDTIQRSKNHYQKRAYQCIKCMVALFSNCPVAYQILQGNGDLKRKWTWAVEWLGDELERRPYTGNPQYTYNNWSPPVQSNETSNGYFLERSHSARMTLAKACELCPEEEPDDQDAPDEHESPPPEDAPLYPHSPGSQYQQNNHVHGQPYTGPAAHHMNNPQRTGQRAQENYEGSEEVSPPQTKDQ

Cn1cc(CN(Cc2ccc(Cl)cc2)C(=O)CCl)cn1
inactive: USP9X -0.441 | UniProt O00487 0.0261 | UniProt O00507 -0.606 | UniProt P51784 -0.11 | UniProt Q5T2D3 0.147 | UniProt Q8TE49 -0.82 | UniProt Q9P2H5 -0.065 | UniProt Q9UGI0 -0.327 | YOD1 -0.0228
